Several values for one entry are separate records, joined by “and”; a condition that tells them apart may be missing. Equal values may be shown once. Records with an inconclusive call do not appear. Where a call stands in place of a potency, no number is given. The source holds several records for some structures; these can differ, active in one and inactive in another. Activity calls are given as the source filed them. Unless noted, calls come from the whole dose curve.
How the values were obtained:
[1] = Nuclear factor erythroid 2-related factor 2/antioxidant responsive element (Nrf2/ARE) small molecule agonists: qHTS cell viability counter screen in human keratinocytes (AID 1919968; active = well fitted curve in the direction sought with a large enough effect in the repeat runs; an effect the other way counts as inactive or inconclusive; note: nearly all actives have a fitted effect of over 55% in size; note: potency is the fitted concentration of half-maximal effect)
Method in brief: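 Viability counter-screen: KeratinoSens reporter cells, DMSO-delivered compounds, 23 h at 37 C, CellTiter-Fluor fluorescence.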

[2] = Nuclear factor erythroid 2-related factor 2/antioxidant responsive element (Nrf2/ARE) small molecule agonists: luciferase reporter gene qHTS assay in human keratinocytes (AID 1919969); note: nearly all actives have a fitted effect of over 35% in size; note: potency is the fitted concentration of half-maximal effect
[3] = molecular target: Gonadotropin-releasing hormone receptor (Homo sapiens) (UniProt P30968); test: Human gonadotropin-releasing hormone receptor (GnRHR) small molecule agonists, calcium flux assay in GnRHR-HEK293 cells (AID 1920063); note: nearly all actives have a fitted effect of over 35% in size
Method in brief: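 Tox21-format agonist screen using human GnRHR-expressing HEK293 cells and a fluorescent calcium dye; kinetic 3-min fluorescence reading after compound addition, 15-point concentration series run in triplicate.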

[4] = molecular target: KiSS-1 receptor (Homo sapiens) (UniProt Q969F8); test: Human kisspeptin (KISS1R) small molecule agonists, calcium flux assay in KISS1R-HEK293 cells (AID 1920064; active = well fitted curve in the direction sought with a large enough effect in the repeat runs; an effect the other way counts as inactive or inconclusive)
Method in brief: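 Intracellular calcium mobilization in KISS1R-HEK293 cells was recorded by fluorescence (Ex/Em 480/540) for 3 min following compound addition to cells pre-loaded 1 h with calcium dye.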

[5] = G protein-coupled receptor (GPCR) small molecule agonists, calcium flux assay: HEK293 wild type cell line counter screen (AID 1920065)
Method in brief: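 In this agonist-mode screen, ATP is the positive control and DMSO the vehicle. Cells grow 18 h before a 1 h dye incubation at 37 C; signal is taken at Ex/Em 480/540 over 3 min.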

[6] = p53 small molecule agonists, cell-based qHTS assay with human liver microsomes (AID 1963577);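 note: p53 response element beta-lactamase reporter cells with liver microsomes plus NADPH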
Method in brief: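 In this qHTS, p53 response-element beta-lactamase cells receive test compound together with a microsome/NADPH activating system (0.5 mg/mL final each) and are incubated 16 h at 37 C before LiveBLAzer fluorescence detection.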

[7] = p53 small molecule agonists, cell-based qHTS assay with rat liver microsomes (AID 1963578)
Method in brief: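 Agonist mode in p53RE-bla reporter cells, with compounds co-incubated 16 h at 37 C alongside 0.5 mg/mL rat liver microsomes and 0.5 mg/mL NADPH (final), followed by a 2 h LiveBLAzer detection step.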

[8] = p53 small molecule agonists, cell-based qHTS assay with human liver microsomes: qHTS cell viability counter screen (AID 1963579); note: nearly all actives have a fitted effect of over 45% in size
Method in brief: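 Metabolically activated exposure: compounds, human liver microsomes and NADPH (0.5 mg/mL final apiece) were added to p53RE-bla cells seeded 5 h earlier, left 16 h at 37 C, and then assessed for viability by CellTiter-Glo luminescence.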

[9] = p53 small molecule agonists, cell-based qHTS assay with rat liver microsomes: qHTS cell viability counter screen (AID 1963580); note: nearly all actives have a fitted effect of over 45% in size
Method in brief: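 Viability is assessed in parallel with the p53 reporter read: HCT-116 p53RE-bla cells receive compounds plus rat microsomes and NADPH (0.5 mg/mL final apiece), incubate 16 h at 37 C, and then CellTiter-Glo luminescence is recorded.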

[10] = p53 small molecule agonists, cell-based qHTS assay: qHTS cell viability counter screen (AID 1963581); note: nearly all actives have a fitted effect of over 45% in size
Method in brief: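 Compounds are pinned onto HCT-116 p53RE-bla cells and left 16 h at 37 C. Following the reporter FRET read, ATP is quantified by CellTiter-Glo luminescence after 30 min at room temperature.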

[11] = p53 small molecule agonists, cell-based qHTS assay (AID 1963582; active = well fitted activation curve with a large enough effect in the signal ratio in the repeat runs, not every such curve was filed as active; the % refers to the signal ratio)
Method in brief: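 Agonist activity was scored from beta-lactamase FRET fluorescence in p53RE-bla cells treated 16 h at 37 C with compounds in DMSO, substrate incubation being 2 h at room temperature.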

[12] = molecular target: 5-hydroxytryptamine receptor 2A (Homo sapiens) (UniProt P28223); test: 5-hydroxytryptamine receptor 2A (HTR2A) small molecule antagonists, cell-based qHTS assay (AID 1963586); note: nearly all actives have a fitted effect of over 45% in size
Method in brief: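 Antagonist-mode intracellular calcium assay: DOI (4 nM) added after 5 min compound pre-incubation at room temperature to dye-loaded HTR2A-CHO cells. Fluorescence followed for 3 min, sampled every second.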

[13] = molecular target: 5-hydroxytryptamine receptor 2A (Homo sapiens) (UniProt P28223); test: 5-hydroxytryptamine receptor 2A (HTR2A) small molecule agonists, cell-based qHTS assay (AID 1963587); note: nearly all actives have a fitted effect of over 30% in size
Method in brief: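 CHO cells stably expressing human HTR2A, plated 18 h, loaded with calcium dye 1 h at 37 C. Agonist mode: compounds added and intracellular calcium fluorescence recorded kinetically for 2 min at 1 sec intervals.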

[14] = molecular target: Muscarinic acetylcholine receptor M1 (Homo sapiens) (UniProt P11229); test: Cholinergic receptor muscarinic 1 (CHRM1) small molecule antagonists, cell-based qHTS assay (AID 1963588); note: nearly all actives have a fitted effect of over 40% in size
Method in brief: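 CHRM1-CHO calcium-flux assay, antagonist mode. Cells were seeded 18 h, dye-loaded 1 h at 37 C and given compound for 5 min at RT, then acetylcholine was added at 50nM. FDSS fluorescence was read 3 min; 15 concentrations, three runs.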

[15] = molecular target: Muscarinic acetylcholine receptor M1 (Homo sapiens) (UniProt P11229); test: Cholinergic receptor muscarinic 1 (CHRM1) small molecule agonists, cell-based qHTS assay (AID 1963589); note: nearly all actives have a fitted effect of over 35% in size
Method in brief: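 Stable CHRM1-CHO cells (human receptor) were incubated 18 h, dye-loaded for 1 h at 37 C and exposed to test compounds for agonist activity, with calcium-dependent fluorescence followed kinetically.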

[16] = cAMP Responsive Elements (CRE) small molecule agonists, cell-based qHTS assay (AID 1963590)
Method in brief: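 FRET-based beta-lactamase readout (LiveBLAzer B/G, 2 h RT) quantified CRE activation in HEK 293T CRE-bla cells after 3 h treatment with DMSO-dissolved compounds.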

[17] = molecular target: Beta-2 adrenergic receptor (Homo sapiens) (UniProt P07550); test: Adrenergic beta2 receptor (ADRB2) small molecule antagonists, cell-based qHTS assay (AID 1963592); note: series mostly up to about 92 µM; nearly all actives have a fitted effect of over 50% in size
Method in brief: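 Cells (CHO, stable ADRB2 overexpression) incubated 18-20hr at 37C; compounds added from DMSO; agonist mix (1nM isoproterenol, 100uM IBMX, 25uM Ro-20-1724) added; 0.5hr RT; d2-cAMP and anti-cAMP-cryptate added; 1hr RT; 665/615 nm read.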

[18] = molecular target: D(2) dopamine receptor (Homo sapiens) (UniProt P14416); test: Dopamine D2 receptor (DRD2) small molecule agonists, cell-based qHTS assay (AID 1963594); note: nearly all actives have a fitted effect of over 35% in size
Method in brief: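 HEK293 cells stably expressing human DRD2, pre-treated with PDE inhibitor Ro20-1724 (0.1 mM final) and compound 10 min at room temperature, then stimulated with NKH477 (200nM […]) for 30 min. cAMP read by HTRF (665/620 nm).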

[19] = molecular target: D(2) dopamine receptor (Homo sapiens) (UniProt P14416); test: Dopamine D2 receptor (DRD2) small molecule antagonists, cell-based qHTS assay (AID 1963595; active = well fitted inhibition curve with a large enough effect in the signal ratio in the repeat runs, with a control signal flat; the % refers to the signal ratio)
Method in brief: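 In this cell-based antagonist screen, compounds act for 10 min at room temperature before a 30 min challenge with 12 nM quinpirole and 200 nM NKH477. cAMP is quantified by HTRF competition in DRD2-HEK293 cells containing 0.1 mM Ro20-1724.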

[20] = cAMP Responsive Elements (CRE) small molecule antagonists, cell-based qHTS assay (AID 1963591; active = well fitted inhibition curve with a large enough effect in the signal ratio in the repeat runs, not every such curve was filed as active; the % refers to the signal ratio)
Method in brief: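 qHTS in CRE-bla HEK 293T cells: compound in DMSO, then 0.25 uM NKH477 (final), 3 h at 37 °C/5% CO2; beta-lactamase FRET read-out after 2 h substrate incubation.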

Chain of Beta-2 adrenergic receptor (Homo sapiens) (P07550 whole entry, looked up): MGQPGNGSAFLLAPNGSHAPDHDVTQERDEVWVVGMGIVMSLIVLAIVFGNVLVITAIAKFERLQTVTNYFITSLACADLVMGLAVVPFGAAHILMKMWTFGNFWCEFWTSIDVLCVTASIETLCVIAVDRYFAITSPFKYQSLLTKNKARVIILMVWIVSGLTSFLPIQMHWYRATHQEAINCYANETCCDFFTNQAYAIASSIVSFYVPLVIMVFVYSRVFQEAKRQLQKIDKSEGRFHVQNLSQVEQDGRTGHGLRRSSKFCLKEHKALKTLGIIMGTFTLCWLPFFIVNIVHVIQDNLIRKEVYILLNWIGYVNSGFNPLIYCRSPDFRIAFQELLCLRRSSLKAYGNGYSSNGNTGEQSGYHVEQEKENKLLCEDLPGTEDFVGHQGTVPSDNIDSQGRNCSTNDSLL
Chain of Gonadotropin-releasing hormone receptor (Homo sapiens) (P30968 whole entry, looked up): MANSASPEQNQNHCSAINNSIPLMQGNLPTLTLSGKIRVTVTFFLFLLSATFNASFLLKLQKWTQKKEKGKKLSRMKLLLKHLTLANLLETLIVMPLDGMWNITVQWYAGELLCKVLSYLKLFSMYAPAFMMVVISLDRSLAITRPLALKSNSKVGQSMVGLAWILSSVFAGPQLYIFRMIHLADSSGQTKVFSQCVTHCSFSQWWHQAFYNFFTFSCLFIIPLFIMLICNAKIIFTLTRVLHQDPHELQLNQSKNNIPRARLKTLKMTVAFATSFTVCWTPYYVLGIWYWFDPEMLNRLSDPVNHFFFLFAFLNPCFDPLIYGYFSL
Chain of 5-hydroxytryptamine receptor 2A (Homo sapiens) (P28223 whole entry, looked up): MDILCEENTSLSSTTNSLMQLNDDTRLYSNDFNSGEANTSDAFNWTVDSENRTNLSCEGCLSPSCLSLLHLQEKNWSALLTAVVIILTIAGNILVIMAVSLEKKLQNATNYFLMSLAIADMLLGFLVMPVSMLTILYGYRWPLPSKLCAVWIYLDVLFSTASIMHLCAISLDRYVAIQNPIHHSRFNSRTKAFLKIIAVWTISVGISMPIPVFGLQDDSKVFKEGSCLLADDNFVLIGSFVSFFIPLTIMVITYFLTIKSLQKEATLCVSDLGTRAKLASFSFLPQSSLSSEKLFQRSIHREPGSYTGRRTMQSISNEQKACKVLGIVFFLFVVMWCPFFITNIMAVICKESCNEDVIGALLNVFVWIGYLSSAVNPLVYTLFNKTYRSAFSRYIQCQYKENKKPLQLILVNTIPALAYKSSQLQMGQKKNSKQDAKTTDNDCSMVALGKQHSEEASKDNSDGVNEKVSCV
Chain of Muscarinic acetylcholine receptor M1 (Homo sapiens) (P11229 whole entry, looked up): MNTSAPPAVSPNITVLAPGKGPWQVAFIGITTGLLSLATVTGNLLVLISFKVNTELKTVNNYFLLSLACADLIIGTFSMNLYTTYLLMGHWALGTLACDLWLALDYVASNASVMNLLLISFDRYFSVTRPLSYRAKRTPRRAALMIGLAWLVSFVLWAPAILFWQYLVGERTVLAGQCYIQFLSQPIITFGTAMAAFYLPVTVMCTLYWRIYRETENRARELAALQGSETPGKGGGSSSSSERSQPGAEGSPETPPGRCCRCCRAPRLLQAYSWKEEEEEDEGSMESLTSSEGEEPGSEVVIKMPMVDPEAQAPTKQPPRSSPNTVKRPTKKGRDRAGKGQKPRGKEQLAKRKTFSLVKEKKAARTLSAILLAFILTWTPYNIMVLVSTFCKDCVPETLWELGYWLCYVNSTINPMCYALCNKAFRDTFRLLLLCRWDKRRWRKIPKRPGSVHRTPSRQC
Chain of KiSS-1 receptor (Homo sapiens) (Q969F8 whole entry, looked up): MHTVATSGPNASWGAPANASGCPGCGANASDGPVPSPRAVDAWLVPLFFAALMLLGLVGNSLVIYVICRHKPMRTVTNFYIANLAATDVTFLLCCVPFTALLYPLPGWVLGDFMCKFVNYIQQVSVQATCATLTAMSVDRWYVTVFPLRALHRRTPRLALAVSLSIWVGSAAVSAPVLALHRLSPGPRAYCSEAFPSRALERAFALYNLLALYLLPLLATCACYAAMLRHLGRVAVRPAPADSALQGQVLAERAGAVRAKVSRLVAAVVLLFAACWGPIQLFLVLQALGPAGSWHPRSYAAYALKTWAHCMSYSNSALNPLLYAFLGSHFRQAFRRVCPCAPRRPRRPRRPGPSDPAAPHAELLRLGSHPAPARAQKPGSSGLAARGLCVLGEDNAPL
Chain of D(2) dopamine receptor (Homo sapiens) (P14416 whole entry, looked up): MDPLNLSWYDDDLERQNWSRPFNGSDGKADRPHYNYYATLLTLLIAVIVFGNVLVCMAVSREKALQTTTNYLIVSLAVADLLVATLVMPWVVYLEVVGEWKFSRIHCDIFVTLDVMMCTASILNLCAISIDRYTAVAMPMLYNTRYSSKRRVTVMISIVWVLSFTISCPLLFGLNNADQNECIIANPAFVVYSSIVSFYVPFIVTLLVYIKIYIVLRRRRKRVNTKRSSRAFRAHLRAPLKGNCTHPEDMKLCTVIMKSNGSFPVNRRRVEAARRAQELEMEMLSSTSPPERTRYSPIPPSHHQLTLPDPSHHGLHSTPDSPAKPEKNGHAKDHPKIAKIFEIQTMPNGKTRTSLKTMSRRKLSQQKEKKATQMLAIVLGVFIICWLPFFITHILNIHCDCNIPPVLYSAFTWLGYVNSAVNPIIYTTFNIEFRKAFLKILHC

Row | Compound | Potency [1] | Potency [2] | Potency [3] | Potency [4] | Potency [5] | Potency [6] | Potency [7] | Potency [8] | Potency [9] | Potency [10] | Potency [11] | Potency [12] | Potency [13] | Potency [14] | Potency [15] | Potency [16] | Potency [17] | Potency [18] | Potency [19] | Potency [20]
1 | Brc1ccc(Oc2ccc(Br)cc2)cc1 | inactive | inactive | inactive | inactive | inactive | inactive | inactive | inactive | inactive | inactive | inactive | inactive | inactive | inactive | inactive | inactive | inactive | inactive | inactive | 
2 | CC(C)[N+](C)(CCOC(=O)C1c2ccccc2Oc2ccccc21)C(C)C | inactive | inactive | inactive | inactive | inactive | inactive | inactive | inactive | inactive | inactive | inactive | inactive | inactive | inactive | inactive | inactive | inactive |  | inactive | inactive
3 | O=CCCCC=O | inactive | 52.5 µM (active) and inactive | inactive | inactive | inactive | inactive | inactive | inactive | inactive | inactive | inactive | inactive | inactive | inactive | inactive | inactive |  | inactive | inactive | inactive
4 | CC(=O)OCCOC(C)=O | inactive | inactive | inactive | inactive | inactive | inactive | inactive | inactive | inactive | inactive | inactive | inactive | inactive | inactive | inactive | inactive | inactive |  | inactive | inactive
5 | Nc1cc(Cl)c(N)c(Cl)c1 | inactive | 68 µM (active) and inactive | inactive | inactive | inactive | inactive | inactive | inactive | inactive | inactive | inactive | inactive | inactive | inactive | inactive | inactive |  | inactive | inactive | inactive
6 | OCCc1ccccc1 | inactive | inactive | inactive | inactive | inactive | inactive | inactive | inactive | inactive | inactive | inactive | inactive | inactive | inactive | inactive | inactive |  | inactive | inactive | inactive
7 | O=C(O)c1ccc(O)cc1 | inactive | inactive | inactive | inactive | inactive | inactive | inactive | inactive | inactive | inactive | inactive | inactive | inactive | inactive | inactive | inactive | inactive |  | inactive | inactive
8 | CCCCN(CCCC)CCCC | inactive | inactive | inactive | inactive | inactive | inactive | inactive | inactive | inactive | inactive | inactive | inactive | inactive | inactive | inactive | inactive | inactive | inactive | inactive | 
9 | COc1ccccc1[N+](=O)[O-] | inactive | inactive | inactive | inactive | inactive | inactive | inactive | inactive | inactive | inactive | inactive | inactive | inactive | inactive | inactive | inactive | inactive | inactive | inactive | 
10 | CCCCCCCCCCCCCCCO | inactive | 54.9 µM (active) and inactive | inactive | inactive | inactive | inactive | inactive | inactive | inactive | inactive | inactive | inactive | inactive | inactive | inactive | inactive | inactive | inactive | inactive | inactive
11 | Cc1ccc(S(=O)(=O)Oc2ccc(N=Nc3ccc(-c4ccc(N=Nc5c(O)ccc6cc(S(=O)(=O)O)cc(S(=O)(=O)O)c56)c(C)c4)cc3C)cc2)cc1 | 24.4 µM (active) and 17.8 µM (active) | inactive | inactive | inactive | inactive | inactive | inactive | inactive | inactive | inactive | inactive | inactive | inactive | inactive | inactive | inactive | inactive | inactive | inactive | inactive
12 | COC(=O)c1ccc(C=O)cc1 | inactive | inactive | inactive | inactive | inactive | inactive | inactive | inactive | inactive | inactive | inactive | inactive | inactive | inactive | inactive | inactive | inactive | inactive | inactive | 
13 | CCCCCCCCCCC(CO)CCCCCCCC (centres undefined) | inactive | inactive | inactive | inactive | inactive | inactive | inactive | inactive | inactive | inactive | inactive | inactive | inactive | inactive | inactive | inactive | inactive | inactive | inactive | inactive
14 | CCCCCCC(=O)O | inactive | inactive | inactive | inactive | inactive | inactive | inactive | inactive | inactive | inactive | inactive | inactive | inactive | inactive | inactive | inactive | inactive | inactive | inactive | 

Source: PubChem BioAssay (Tox21)
